This is a sample that favours compounds with a hit; in the whole collection about 10% have one here.
HEK cytotox: cytotoxic compounds in HEK 293 cells. Potency, µM (highest dose often 115 µM), inactives show top-dose activity change, negative = cytotoxicity, hits mostly inhibitors. hit rate 6.6% among 94,000. HEK 293 viability, ATP luminescence (CellTiter-Glo), 48-72 h; also: nearly all actives have a fitted effect of over 60% in size
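Pintool-delivered compounds were incubated with HEK 293 cells (250 cells/well) at 37 degree Celsius for 48 or 72 hr. ATP-dependent luminescence (CellTiter-Glo) then reported remaining viable cells.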
NIH3T3 tox: cytotoxic compounds in NIH 3T3 cells; AID 1345082; Potency, µM (top dose mostly 96.7 µM), inactives show top-dose activity change, negative = cytotoxicity, actives largely listed as inhibitors; hit rate 4.3% among 94,000; NIH 3T3 viability, CellTiter-Glo ATP luminescence, 48-72 h; also: nearly all actives have a fitted effect of over 55% in size
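NIH 3T3 cells at 400 cells/well received 23 nL of compound by pintool and were incubated 48 or 72 h at 37 °C. Viability was read as ATP-coupled CellTiter-Glo luminescence.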
GPT2 inhibitor: GPT2 alanine aminotransferase inhibition; Q8TD30; Recombinant GPT2, coupled pyruvate oxidase/HRP Amplex Red fluorescence; Potency, µM (series often up to 57.7 µM), without a hit: at the top dose activity change, negative = inhibition, most hits filed as inhibitors; hit rate 0.25% among 100,000; AID 1671188; also: nearly all actives have a fitted effect of over 60% in size
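Inhibition is scored from Amplex Red fluorescence generated when pyruvate oxidase and HRP act on pyruvate released by GPT2. Reactions contain 10ng/uL enzyme, 250uM a-KG and 2mM L-alanine and run 30 min at room temperature.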
NPR1 antag: antagonists of human natriuretic peptide receptor Npr1; P16066; HEK293 hNpr1 GloSensor cGMP, ANP-stimulated luminescence; Potency, µM (top dose mostly 46.3 µM), inactives show at the top dose activity change, negative = inhibition, actives largely listed as inhibitors; hit rate 1.6% among 76,000; calls by dose curve; also: nearly all actives have a fitted effect of over 60% in size
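HEK293 cells stably expressing human Npr1 and cGMP GloSensor pGS-40F, loaded 2 h with 2% GloSensor reagent, given compound 30 min at room temperature. Luminescence read before and 20 min after 0.1 nM hNppA.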
FLuc inh: blocks purified firefly luciferase enzyme activity; Potency, µM (top dose mostly 115 µM), hits mostly inhibitors; AID 1347043; purified P. pyralis luciferase, luminescence, biochemical; P08659; hit rate 2.5% among 76,000; also: nearly all actives have a fitted effect of over 65% in size
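Inhibitors were tested against purified firefly luciferase in a biochemical, low-substrate format (both substrates at 10uM) and luminescence measured with a CCD imager.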
* marks the source's active call; other numbers are inactive results; i = inactive; u = inconclusive; x = no result shown; ! = not active in a repeat; [ ] = dose if it differs, or a comment. Unless noted, calls follow the shape of the dose curve; as a rule, active = well fitted curve in the direction sought with a large enough effect; inconclusive = small, poorly fitted or top-dose-only effect, or another doubt; inactive = no such curve, though single readings can be large; an effect the other way counts as inactive or inconclusive. % is scaled to controls: 0 for no effect and ±100 for the full control effect; potency is read from the fitted curve at half-maximal effect.

SMILES | HEK cytotox | NIH3T3 tox | GPT2 inhibitor | NPR1 antag | FLuc inh
Cc1csc(NC(=O)c2nc3c(o2)CCN(CCCc2ccccc2)CC3)n1 | u | u | -13%[88.5 µM] | -7%[70.6 µM] | i
CC1CCN(c2ncncc2-c2nc(-c3ccccc3)no2)CC1 | 79µM* | u | 4% | 2% | u
COc1ccccc1-c1cccc(C(=O)N2CCC[C@H]2C(=O)NCc2ccc(C(F)(F)F)cc2)c1 | 79µM* | u | -8% | x | x
Cc1ccc(CN2CC[C@H](c3nc4ccc(C)cc4[nH]3)C2)cc1 | u | u | i | -14%[70.6 µM] | i
CC1CCc2nn3ccn(CC(=O)Nc4ccc(F)cc4)c(=O)c3c2C1 (stereo unspecified) | 2% | -18% | 3% | -3% | i
COCCNC(=O)[C@@H]1C[C@@H](c2ccc(F)cc2)N([S+](=O)([O-])c2ccccc2)C1 | -6%[172 µM] | u | -1%[88.5 µM] | 1%[70.6 µM] | i
O=C(NC1CCN(Cc2cccc(-c3cccs3)c2)CC1)c1cccnc1 | u | u | 2% | x | x
Cc1nn(-c2ccccc2)c2c1C(C(C)C)N(C1CN(C(=O)C3CC3)C1)C2=O (stereo unspecified) | -9% | -24% | x | x | x
COc1cccc(CN2CCNc3cnc(OCc4cccnc4)cc3C2)c1 | u | u | 3%[88.5 µM] | -24%[70.6 µM] | i
CNc1nccc(N2CCC(CC(=O)N3CCN(c4cccc(OC)c4)CC3)CC2)n1 | 25µM* | u | -4% | u | i
CCOc1cc(C(=O)N2CCN(c3cc(-c4ccc(Cl)cc4)[nH]n3)CC2)cc(OCC)c1OCC | 35µM* | 32µM* | i | -5% | i
CN(C)C(=O)N1CCCC(C(=O)N2CCC3(CC2)CC(=O)Nc2ccccc2O3)C1 (stereo unspecified) | 2% | -15% | i | x | x
Cc1nn(-c2ccccc2)c2c1C(C(C)C)N(C1CCN(C(=O)C(C)(C)C)C1)C2=O (stereo unspecified) | 89µM* | u | x | x | x
CC1(C(=O)NCc2ccncc2)CCc2cnc(NCc3ccccc3)nc21 (stereo unspecified) | -28%[172 µM] | 45µM* | -4%[88.5 µM] | 5%[70.6 µM] | i
Cc1noc(-c2nc(-c3cccc(Cl)c3)no2)n1 | u | 1% | -15% | -4% | u
COc1cccc(C(=O)Nc2cc(-c3ccncc3)nn2-c2ccccc2)c1 | u | u | 3% | x | x
O=C(Cc1ccc(F)cc1)N1CCC2(C1)C(=O)N(CCc1ccccc1)c1ccccc12 (stereo unspecified) | 45µM* | u | i | 16% | i
Cc1cccc(-n2cc(CN3CCCC(C)(O)C3)c(-c3cccc(F)c3)n2)c1 (stereo unspecified) | u | 89µM* | -4% | 6% | 18µM*
COc1ccc(-c2cnc3n[nH]c(-c4sccc4C)c3n2)cc1 | u | u | 5%[88.5 µM] | -9%[70.6 µM] | i
O=C1CC(C(=O)NCc2cc3n(n2)CCN(C2CCCCC2)C3)C2(CCCC2)O1 (stereo unspecified) | -33% | -16% | 2% | -1% | i
NCc1cccc(-c2cc(C(F)(F)F)ccc2Cl)c1 | 71µM* | u | 3% | x | x
COC1CCN(c2ccc(-c3nc(COc4ccccc4)no3)cn2)CC1 | u | -28% | i | u | i
Cc1cccc(-c2noc([C@@H]3C[C@@H](O)CN3Cc3ccc(Cl)cc3)n2)c1 | 100µM* | u | 2%[88.5 µM] | -16%[70.6 µM] | 63µM*
Cc1cccc(-c2ccccc2CN)c1 | -27%[172 µM] | -13%[138 µM] | 2%[88.5 µM] | x | x
O[C@H]1[C@H](NCc2ccc(-c3ccccc3)cc2)[C@H]2CO[C@H](O2)[C@@H]1Oc1ccccc1 | 89µM* | 112µM* | -7%[88.5 µM] | -20%[70.6 µM] | i
CCNC(=O)N1CCCC(c2noc(COc3ccccc3)n2)C1 (stereo unspecified) | -11% | -28% | i | -25% | 32µM*
CCC(=O)N1Cc2ccccc2CC2(CCN(Cc3cccnc3)C2)C1 (stereo unspecified) | -10% | -11% | i | x | x
COc1cc(-c2ccnc3nc(Cc4ccc(F)cc4)nn23)cc(OC)c1OC | 32µM* | u | i | -17% | i

Screens as filed in PubChem BioAssay.
